Bioassay records: PubChem BioAssay, National Center for Advancing Translational Sciences (NCATS)
Sampled rows, rich in hits. Any-hit rate of the full collection: about 18%.
TDP1 cell noCPT – qHTS for Inhibitors of human tyrosyl-DNA phosphodiesterase 1 (TDP1): qHTS in cells in absence of CPT; Potency, µM (top dose mostly 46.2 µM), hits mostly inhibitors; hit rate 15% among 420,000; AID 686978, 2013; DT40 Tdp1-/- hTDP1 cells, no CPT, ATP luminescence, 48 h; note: nearly all actives have a fitted effect of over 55% in size
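Growth kinetics read by CellTiter-Glo luminescence after ≥48 hr at 37 °C. Cells: DT40 Tdp1-/- stably carrying human TDP1, 400 per well, compound exposure in the absence of CPT (DMSO vehicle).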
DT40 TDP1 CPT – DT40-hTDP1 cell growth loss with CPT | chicken DT40 Tdp1-/-;hTDP1 cells + 20 nM CPT, ATP luminescence, 48 h | Potency, µM (highest dose often 46.2 µM), actives largely listed as inhibitors | hit rate 12% among 420,000; note: nearly all actives have a fitted effect of over 55% in size
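Chicken DT40 Tdp1-/- cells complemented with human TDP1, 400 cells/well, exposed to compounds plus 20 nM camptothecin for at least 48 h at 37 C; viability read as ATP content by CellTiter-Glo luminescence.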
TDP1 inh – inhibitors of human tyrosyl-DNA phosphodiesterase TDP1; Q9NUW8; AID 485290; Potency, µM (series often up to 130 µM), most hits filed as inhibitors; hit rate 0.28% among 350,000; recombinant TDP1, AlphaScreen DNA substrate cleavage; note: nearly all actives have a fitted effect of over 40% in size
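Here, a 5' biotin and 3' phosphotyrosine-FITC DNA oligonucleotide reports Tdp1 activity: intact substrate bridges AlphaScreen beads, while cleavage leaves a 3' phosphate and drops signal. All incubations at room temperature.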
Six1-Eya2 inh – inhibitors of human Six1/Eya2 interaction; AlphaScreen GST-Six1/His-Eya2 binding, biochemical; active compounds read low; activity change, % (test concentration not listed); hit rate 0.56% among 360,000; in the data active = activity change below about -65%; inconclusive = mostly about -30% to -63%
Target sequence (O00167 whole entry, looked up): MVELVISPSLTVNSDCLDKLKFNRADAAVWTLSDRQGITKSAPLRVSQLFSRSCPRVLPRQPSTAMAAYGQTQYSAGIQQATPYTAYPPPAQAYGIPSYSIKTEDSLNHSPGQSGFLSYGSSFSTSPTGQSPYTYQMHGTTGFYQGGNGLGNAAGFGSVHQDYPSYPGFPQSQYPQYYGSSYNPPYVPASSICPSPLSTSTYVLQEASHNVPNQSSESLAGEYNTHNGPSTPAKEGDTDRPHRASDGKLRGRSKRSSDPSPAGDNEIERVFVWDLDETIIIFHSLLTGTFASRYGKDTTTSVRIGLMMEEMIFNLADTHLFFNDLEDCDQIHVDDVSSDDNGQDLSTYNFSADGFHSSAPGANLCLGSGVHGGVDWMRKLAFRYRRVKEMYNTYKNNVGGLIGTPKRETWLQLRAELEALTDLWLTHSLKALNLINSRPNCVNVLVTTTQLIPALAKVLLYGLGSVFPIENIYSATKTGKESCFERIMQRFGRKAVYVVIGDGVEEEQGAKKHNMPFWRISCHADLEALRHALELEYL
Target sequence (Q15475 whole entry, looked up): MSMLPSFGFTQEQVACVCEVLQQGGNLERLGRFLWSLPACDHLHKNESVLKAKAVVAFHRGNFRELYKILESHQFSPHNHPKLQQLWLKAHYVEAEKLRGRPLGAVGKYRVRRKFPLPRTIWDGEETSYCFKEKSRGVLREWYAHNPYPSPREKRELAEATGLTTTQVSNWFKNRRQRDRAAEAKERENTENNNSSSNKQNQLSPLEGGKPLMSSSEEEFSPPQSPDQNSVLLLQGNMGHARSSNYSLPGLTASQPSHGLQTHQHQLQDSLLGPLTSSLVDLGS
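Homogeneous AlphaScreen proximity assay pairing GST-Six1 with His-tagged Eya2 (added as 5X mix: 250 nM and 500 nM) in 50 mM Tris pH 8.0, 300 mM NaCl, 1 mM TCEP. Glutathione donor and nickel acceptor beads; 1 h, 37 °C, dark.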
IL-1B inflam inh – inhibitors of inflammasome signaling (IL-1 beta secretion). THP-1 LPS/ATP IL-1B secretion, AlphaLISA, 16 h; active compounds read low. activity change, % at 57.5 µM. hit rate 4.7% among 360,000. AID 743279; in the data active = activity change below about -50%; inconclusive = mostly about -30% to -49%
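THP-1 cells pretreated 1 hr with compounds (up to 57.5 uM final), then stimulated with LPS (250 ng/mL final) plus ATP (1.25 mM final); secreted IL-1B measured by AlphaLISA after 16 hr, decreased signal indicating inhibition.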
CtBP-E1A blk – inhibitors of CtBP/E1A interaction. AID 651724. activity change, % (no concentration beside the values). AlphaScreen GST-E1A/His-CtBP binding, 1536-well; active compounds read low. hit rate 0.49% among 340,000; in the data active = activity change below about -65%; inconclusive = mostly about -30% to -63%
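Steps: dispense buffer (Tris pH 8.0, NaCl 300 mM, TCEP 1 mM, BSA, Tween 20); add 5X protein mix (GST-E1A, His-CtBP, 125 nM each); pin 23 nL compound; 2 h at 37 °C, dark; add 5X beads (50 ug/mL); 1 h; read.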
Hits are given with their value; – = inactive; ? = inconclusive; · = not tested or not shown; ! = not confirmed by another sample; [ ] = dose if it differs, or a comment. Unless noted, calls come from the whole dose curve; as a rule, active = well fitted curve in the direction sought with a large enough effect; inconclusive = small, poorly fitted or top-dose-only effect, or another doubt; inactive = no such curve, though single readings can be large; an effect the other way counts as inactive or inconclusive.

SMILES	TDP1 cell noCPT	DT40 TDP1 CPT	TDP1 inh	Six1-Eya2 inh	IL-1B inflam inh	CtBP-E1A blk
COc1cc2c(c(OC)c1OC)-c1ccc(O)c(=O)cc1[C@H](N)CC2	·	·	–[21 µM]	·	·	·
CCCCC/C=C\C/C=C\C/C=C\C/C=C\CCCC(=O)O	24µM!	30µM!	–	·	·	·
Cn1nc(-c2ccc(C(=O)Nc3ccc(OC(F)(F)F)cc3)cc2)c2ccccc2c1=O	16µM	9.2µM	–	·	·	·
C[C@]12O[C@H](C[C@]1(O)CO)n1c3ccccc3c3c4c(c5c6ccccc6n2c5c31)CNC4=O	0.376µM	0.299µM	·	·	·	·
O=C(c1ccc(Cl)cc1)C1CCCN(Cc2ccc3nonc3c2)C1 (centres undefined)	?	16µM	–	–	–	–
CN1[C@@H]2CC[C@H]1CC(OC(=O)N1Cc3ccccc3NC1=O)C2 (some centres undefined)	·	·	–	·	·	·
Cc1cccc(CS(=O)(=O)Cc2ccc(C(=O)N3CCC4(CC3)OCCO4)o2)c1	–	?	–	–	–	–
CN1CC[C@]2(C)c3cc(O)ccc3N(C)[C@@H]12	·	·	–[21 µM]	·	·	·
CCN(CC)C(=O)c1ccc(NC(=O)CCn2nc(-c3ccc(C)cc3)c3ccccc3c2=O)cc1	15µM	18µM	–	·	·	·
CN(C)C(CNC(=O)Cc1ccc(Br)cc1)c1ccccc1 (centres undefined)	–	–	–	–	–	–
COC(=O)C1C2c3ccccc3C(c3ccccc32)C1(C)C(=O)OC (centres undefined)	–	–	·	–	–	–
c1ccc(P(c2ccccc2)c2ccccc2)cc1	·	·	–	·	·	·
O=C(Nc1ccc(F)cc1F)c1cccnc1Oc1cccc(C(F)(F)F)c1	–	–	–	–	–	–
CN1C(=O)CC(=O)N(c2ccccc2)c2cc(Cl)ccc21	–	–	·	·	·	·
C#CC1(O)CCC2C3CCC4=CC(=O)CCC4=C3C=CC21C (centres undefined)	14.6µM	8.2µM	·	–	–	–
CC(=O)OCC1=C(C(=O)O)N2C(=O)C(NC(=O)CCCC(N)C(=O)O)C2SC1 (centres undefined)	–	?	25µM	·	·	·
CC[N+](CC)(CC)CCCOC(=O)C(O)(c1ccccc1)C1CCCCC1 (centres undefined)	?	?	–	–	–	–
COc1cc(CNC(=O)CCCC/C=C/C(C)C)ccc1O	8.91µM!	11.2µM!	–	–	–	–
S=C=Nc1cccc(C2(N3CCCCC3)CCCCC2)c1	16µM	21µM	–	–	-54	–
CCOc1cc2c(cc1OCC)-n1cccc1C(c1ccccc1F)NC2 (centres undefined)	18µM	?	·	–	?	–
O=C(Nc1cccc(F)c1)N1CC2(CCNCC2)C1	8.2µM	8.2µM	·	·	·	·
C=CC[C@]1(O)CC[C@H]2[C@@H]3CCC4=CC(=O)CCC4=C3C=C[C@@]21C	7.5µM	13.3µM	–	·	·	·
CCN(CC)C(=O)c1ccc(NC(=O)Cn2nc(-c3ccc(C)cc3)c3ccccc3c2=O)cc1	–	–	·	·	·	·
CN(C)c1ccc([N+](=O)[O-])c([N+](=O)[O-])c1	?	?	·	–	-59	–
C#C[C@@]1(O)CCC2C3CCC4=C/C(=N/OCC(=O)NC(C(=O)NC(CC(C)C)C(=O)O)C(C)C)CC[C@]4(C)C3CC[C@@]21C (some centres undefined)	–	–	·	–	–	–
SMILES	TDP1 cell noCPT	DT40 TDP1 CPT	TDP1 inh	Six1-Eya2 inh	IL-1B inflam inh	CtBP-E1A blk
C[C@]12CCC3C(CC[C@H]4C[C@@H](O)[C@H](O)C[C@]34C)C1CC[C@@H]2O (some centres undefined)	–	–	–	–	–	–
Nc1c(Br)cc2c3c(cccc13)-c1ccccc1-2	5.17µM	8.2µM	·	–	–	–
CCCCn1c(N)c(N(CCOC)C(=O)CN2CC=C(c3ccccc3)CC2)c(=O)[nH]c1=O	?	?	–	?	–	–
C[C@H]1CCC/C=C/C2C[C@H](O)C[C@H]2[C@H](O)/C=C/C(=O)O1 (some centres undefined)	0.355µM	0.251µM	–	·	·	·
COc1cc(CNc2ccc3[nH]c(=O)[nH]c3c2)ccc1OCc1ccccc1C	?	?	·	?	·	–
COc1ccc(-c2cc(=Nc3ccccc3)c3cc(C)ccc3o2)cc1	?	?	–	–	–	·
CCOC(=O)c1ccc(N=C(C)c2c(O)[nH]c(=O)[nH]c2=O)cc1	–	–	–	–	–	–
Cc1ccc(Cl)cc1N1CCN(C(=O)c2cn(CC(C)C)c(=O)c3c2c2ccccc2n3C)CC1	4.61µM	6.51µM	–	·	·	·
O=C(Nc1nccs1)C(Cl)(Cl)Cl	–	–	–	–	–	–
Cc1cccc(CSc2nc3c(cc2C#N)CN(C)CC3)c1	–	–	–	–	–	–
O=C1NC(=O)c2c1c1c3ccccc3[nH]c1c1[nH]c3ccccc3c21	·	·	–	·	·	·
CCOC(=O)c1ccc(N2CCN(c3ccccc3F)CC2)c(NC(=O)Nc2ccc(Cl)c(Cl)c2)c1	1.3µM	1.3µM	–	·	·	·
CC(O)CCl (centres undefined)	·	·	–	·	·	·
Cc1ccc(NC(=O)COc2ccc(-c3nn(C)c(=O)c4ccccc34)cc2)c(C)c1	13µM	16µM	–	·	·	·
Cc1[nH]nc2ccc(-c3cncc(OC[C@@H](N)Cc4c[nH]c5ccccc45)c3)cc12	0.581µM	0.581µM	·	–	-104.3	?
Cc1ccc(O)c([C@H](CCN(C(C)C)C(C)C)c2ccccc2)c1	?	21µM!	–	–	–	–
COc1cc2c(c(OC)c1OC)-c1ccc(OC)c(=O)cc1[C@@H](NC(C)=O)CC2	0.188µM!	0.0164µM	–	–	–	–
O=C(c1ccc(Cl)cc1)C1CCCN(Cc2cccc3cccnc23)C1 (centres undefined)	16µM	23µM	–	–	-50	–
Cn1c(=O)oc2cc(S(=O)(=O)N3CCC(C(=O)N4CC=C(c5ccccc5)CC4)CC3)ccc21	11.6µM	23.1µM	–	–	–	–
Cc1cc(C)n(-c2ccc(NN=C(C#N)C#N)cc2)n1	7.3µM	10µM	–	–	–	·
